Only some compounds are listed: those with a hit (about 19% of all), similar ones and a draw of the others.
HepG2 viability: kills HepG2 cells in TGF-b inhibitor counter-screen; hit rate 0.76% among 410,000; Potency, µM (series often up to 46.1 µM), without a hit: at the highest dose activity change, negative = cytotoxicity, actives largely listed as cytotoxic; HepG2 CAGA-GFP viability, ATP luminescence, 18 h; also: potency is read from the fitted curve at half-maximal effect
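CellTiter-Glo luminescence gave cytotoxicity after 18 hours at 37 degrees C. The cells were HepG2 CAGA-GFP in 1% FBS DMEM, stimulated with 500 pg/mL TGF-beta after compound addition. %Activity was normalised to no-cell wells (complete cell-killing) and DMSO (no toxicity), and curves were fitted and classified.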
DT40 TDP1 no CPT: qHTS for Inhibitors of human tyrosyl-DNA phosphodiesterase 1 (TDP1): qHTS in cells in absence of CPT | DT40 Tdp1-/- hTDP1 cells, no CPT, ATP luminescence, 48 h | Potency, µM (top dose mostly 46.2 µM), inactives show top-dose activity change, negative = growth inhibition, hits mostly inhibitors | hit rate 15% among 420,000; also: potency is read from the fitted curve at half-maximal effect; % is scaled to controls: 0 for no effect and ±100 for the full control effect; nearly all actives have a fitted effect of over 55% in size
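Readout: luminescence from CellTiter-Glo after 30 min in the dark at RT. Cells: DT40 Tdp1-/- with stable hTDP1, 400/well. Exposure: compounds alone, ≥48 hr, 37 °C.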
DT40 TDP1 CPT: DT40-hTDP1 cell growth loss with CPT; Potency, µM (titrated, usually from 46.2 µM), for the others: at the top dose activity change, negative = growth inhibition, usual class: inhibitors; hit rate 12% among 420,000; chicken DT40 Tdp1-/-;hTDP1 cells + 20 nM CPT, ATP luminescence, 48 h; also: potency is read from the fitted curve at half-maximal effect; % is scaled to controls: 0 for no effect and ±100 for the full control effect; nearly all actives have a fitted effect of over 55% in size
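Cell growth measured by CellTiter-Glo luminescence after a minimum 48 h, 37 C compound exposure with 20 nM CPT in Tdp1-knockout DT40 cells stably expressing hTDP1, seeded 400/well; qHTS titration format.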
ASM inhibitor: inhibitors of human secretory acid sphingomyelinase. hit rate 0.006% among 340,000. placental ASM, HMU-PC fluorogenic substrate, 60 min. Potency, µM (series often up to 57.5 µM), for the others: at the top dose activity change, negative = inhibition, actives largely listed as inhibitors; also: potency is read from the fitted curve at half-maximal effect
Target sequence (P17405 47-631 limits assumed): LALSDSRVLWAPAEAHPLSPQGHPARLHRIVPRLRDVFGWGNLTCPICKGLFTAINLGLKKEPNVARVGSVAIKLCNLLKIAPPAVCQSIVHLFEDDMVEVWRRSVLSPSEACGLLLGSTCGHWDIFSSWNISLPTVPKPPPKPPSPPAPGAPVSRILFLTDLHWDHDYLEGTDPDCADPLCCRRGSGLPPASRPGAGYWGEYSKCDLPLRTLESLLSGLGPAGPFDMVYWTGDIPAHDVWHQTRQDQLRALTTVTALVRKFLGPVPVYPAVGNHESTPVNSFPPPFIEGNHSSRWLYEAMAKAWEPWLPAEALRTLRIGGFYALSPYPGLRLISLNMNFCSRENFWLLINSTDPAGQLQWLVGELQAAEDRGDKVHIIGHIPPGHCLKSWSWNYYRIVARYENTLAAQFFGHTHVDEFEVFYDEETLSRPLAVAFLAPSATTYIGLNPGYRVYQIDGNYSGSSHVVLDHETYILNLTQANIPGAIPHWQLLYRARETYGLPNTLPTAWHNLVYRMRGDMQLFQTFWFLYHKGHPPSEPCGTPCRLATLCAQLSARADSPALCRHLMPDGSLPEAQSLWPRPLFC
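HMU-PC0 cleavage (9 uM final) by human placental ASM, 60 min at 37 °C following 10 min compound exposure at RT; stopped at pH 10, fluorescence Ex 386/Em 447 nm.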
IL-1B inflam inh: blocks inflammasome-driven IL-1 beta release. activity change, % at 57.5 µM. THP-1 LPS/ATP IL-1B secretion, AlphaLISA, 16 h; active compounds read low. hit rate 4.7% among 360,000; in the data active = activity change below about -50%; inconclusive = mostly about -30% to -49%; also: % is scaled to controls: 0 for no effect and ±100 for the full control effect
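THP-1 cells pretreated 1 hr with compounds (up to 57.5 uM final), then stimulated with LPS (250 ng/mL final) plus ATP (1.25 mM final); secreted IL-1B measured by AlphaLISA after 16 hr, decreased signal indicating inhibition.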
TGFb SMAD3 inh: blocks TGF-b signaling. HepG2 CAGA-GFP TGF-b/SMAD3 reporter, GFP fluorescence, 18 h; TGF-beta stimulated, 500 pg/mL final. Potency, µM (series often up to 46.1 µM), without a hit: top-dose activity, negative = inhibition, actives largely listed as inhibitors. hit rate 1.2% among 410,000; also: potency is read from the fitted curve at half-maximal effect; % is scaled to controls: 0 for no effect and ±100 for the full control effect; nearly all actives have a fitted effect of over 65% in size
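HEPG2 CAGA-GFP reporter cells (1000/well, DMEM with 1% FBS) received compounds, then recombinant TGF-beta at 500 pg/mL final for 18 hours at 37 degrees C. Per-cell GFP summed per well was normalised to unstimulated and stimulated DMSO controls before curve fitting.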
* marks the source's active call; other numbers are inactive results. Unless noted, calls follow the shape of the dose curve; as a rule, active = well fitted curve in the direction sought with a large enough effect; inconclusive = small, poorly fitted or top-dose-only effect, or another doubt; inactive = no such curve, though single readings can be large; an effect the other way counts as inactive or inconclusive.

How did CCN1CCN(S(=O)(=O)c2ccc(Cl)c(C(=O)N(CC(C)C)C3CCS(=O)(=O)C3)c2)CC1 (stereo not given) do in these assays?
HepG2 viability: 0%; DT40 TDP1 no CPT: -11%; DT40 TDP1 CPT: -28%; ASM inhibitor: 8%; IL-1B inflam inh: -9; TGFb SMAD3 inh: 4%

How did CCN(CC)c1ccc(NC(=O)CN(C)Cc2cccs2)cc1 do in these assays?
HepG2 viability: -8%; DT40 TDP1 no CPT: 16µM*; DT40 TDP1 CPT: inconclusive; ASM inhibitor: 8%; IL-1B inflam inh: -13; TGFb SMAD3 inh: 1%

Results for Cc1ccc(C(=O)Nc2cccc(Oc3ccccc3)c2)o1 ?
HepG2 viability: 4%; DT40 TDP1 no CPT: inconclusive; DT40 TDP1 CPT: 18µM*; ASM inhibitor: -4%; IL-1B inflam inh: -26; TGFb SMAD3 inh: -30%

What do the screens show for `CCOc1ccccc1NC(=O)/C=C/c1ccc(S(=O)(=O)N2CCOCC2)cc1`?
HepG2 viability: -17%; DT40 TDP1 no CPT: inconclusive; DT40 TDP1 CPT: inconclusive; ASM inhibitor: -6%; IL-1B inflam inh: -7; TGFb SMAD3 inh: -2%

How did CCC1Nc2ncnc(N3CCCCC3)c2N(Cc2ccc(Cl)cc2)C1=O (stereo not given) do in these assays?
HepG2 viability: -1%; DT40 TDP1 no CPT: inconclusive; DT40 TDP1 CPT: inconclusive; ASM inhibitor: 0%; IL-1B inflam inh: -6; TGFb SMAD3 inh: inconclusive

Results for O=C(CSc1nnc(-c2cccc(Br)c2)o1)N1CCNC1=O ?
HepG2 viability: -31%; DT40 TDP1 no CPT: 0%; DT40 TDP1 CPT: -25%; ASM inhibitor: 1%; IL-1B inflam inh: 0; TGFb SMAD3 inh: 0%

How did CCOC(=O)c1sc2ccccc2c1S(=O)(=O)Nc1cccc(C(F)(F)F)c1 do in these assays?
HepG2 viability: -29%; DT40 TDP1 no CPT: inconclusive; DT40 TDP1 CPT: inconclusive; TGFb SMAD3 inh: inconclusive

How did COc1cc(NC(=O)c2ccc(-n3cnc4cccnc43)cc2)cc(OC)c1 do in these assays?
HepG2 viability: 0%; TGFb SMAD3 inh: -18%

How did CC1(C)N=C(SCC(=O)Nc2ccc(Cl)cc2)C(c2ccc(Cl)cc2)=N1 do in these assays?
HepG2 viability: -23%; DT40 TDP1 no CPT: 18µM*; DT40 TDP1 CPT: inconclusive; ASM inhibitor: inconclusive; IL-1B inflam inh: -109*; TGFb SMAD3 inh: 0%

What do the screens show for `CCOC(=O)/C=c1\s/c(=C\c2ccc(C(=O)OC)cc2)c(=O)n1CC(=O)Nc1ccccc1`?
HepG2 viability: 15%; DT40 TDP1 no CPT: inconclusive; DT40 TDP1 CPT: 16µM*; ASM inhibitor: 11%; IL-1B inflam inh: 3; TGFb SMAD3 inh: -18%

How did O=C(c1ccccc1)c1ccc(Cn2cc(CCCO)nn2)cc1 do in these assays?
HepG2 viability: -9%; DT40 TDP1 no CPT: 5.8µM*; DT40 TDP1 CPT: 8.2µM*; ASM inhibitor: 0%; IL-1B inflam inh: 39; TGFb SMAD3 inh: inconclusive

What do the screens show for `CC(C)c1ccc(NC(=O)CN2C(=O)NC3(CCCCCCC3)C2=O)cc1`?
HepG2 viability: 7%; DT40 TDP1 no CPT: 21µM*; DT40 TDP1 CPT: 21µM*; ASM inhibitor: -6%; IL-1B inflam inh: -5; TGFb SMAD3 inh: -4%

Results for O=C1Oc2ccccc2C(=O)/C1=C\N1CCN(c2ccccc2)CC1 ?
HepG2 viability: 1%; DT40 TDP1 no CPT: -14%; DT40 TDP1 CPT: -3%; ASM inhibitor: 8%; IL-1B inflam inh: 10; TGFb SMAD3 inh: inconclusive

How did CCCCOc1ccc(S(=O)(=O)NC(=O)C2(C)CCN2C(=O)c2cccc(F)c2)cc1 (stereo not given) do in these assays?
HepG2 viability: -2%; DT40 TDP1 no CPT: -10%; DT40 TDP1 CPT: 4%; IL-1B inflam inh: 1; TGFb SMAD3 inh: 23%

How did CCN(c1ccccc1)S(=O)(=O)c1ccc(Cl)c(NC(=O)CNC(C)c2ccccc2)c1 (stereo not given) do in these assays?
HepG2 viability: 3%; DT40 TDP1 no CPT: inconclusive; DT40 TDP1 CPT: 21µM*; ASM inhibitor: -4%; IL-1B inflam inh: -10; TGFb SMAD3 inh: -17%

How did COc1ccc(NC(=O)COc2ccc(/C=C/c3cc[n+](C)cc3)cc2OC)cc1 do in these assays?
HepG2 viability: -20%; DT40 TDP1 no CPT: 23µM*; DT40 TDP1 CPT: inconclusive; ASM inhibitor: 255%; IL-1B inflam inh: -54*; TGFb SMAD3 inh: -14%

Results for O=C(c1ccc(CSc2nc3ccncc3n2Cc2ccccc2)cc1)N1CCCCCC1 ?
HepG2 viability: -20%; DT40 TDP1 no CPT: 16µM*; DT40 TDP1 CPT: 9.2µM*; TGFb SMAD3 inh: inconclusive

How did COC(=O)[C@@]12C[C@@H](CC(=O)N3CCOCC3)C(=O)N(CCc3ccc(OC)c(OC)c3)C1=CCC(C)(C)C2 do in these assays?
DT40 TDP1 no CPT: 9%; DT40 TDP1 CPT: 7%; IL-1B inflam inh: -23

How did CCOC(=O)[C@@H]1[C@H]2COc3cc(OC)ccc3[C@@H]2N2C(=O)N(c3ccc(Br)cc3)C(=O)[C@]12C do in these assays?
HepG2 viability: -12%; DT40 TDP1 no CPT: inconclusive; DT40 TDP1 CPT: 15µM*; ASM inhibitor: -4%; IL-1B inflam inh: -21; TGFb SMAD3 inh: -2%

Results for COc1ccc(C2/C=C\CN(C(=O)C3CCCCC3)CC(=O)N2Cc2ccc(F)cc2)cc1 (stereo not given) ?
HepG2 viability: -15%; DT40 TDP1 no CPT: inconclusive; DT40 TDP1 CPT: inconclusive; ASM inhibitor: -6%; IL-1B inflam inh: -13; TGFb SMAD3 inh: inconclusive

What do the screens show for `CCCN1Cc2cccc(C(=O)Nc3ccc(-c4nc5ccccc5[nH]4)cc3)c2C1=O`?
HepG2 viability: -25%; DT40 TDP1 no CPT: 18µM*; DT40 TDP1 CPT: inconclusive; ASM inhibitor: 19%; IL-1B inflam inh: -10; TGFb SMAD3 inh: -12%

Results for CCc1ccc(N/C(SC)=C(/C#N)C(N)=O)cc1 ?
HepG2 viability: 40%; DT40 TDP1 no CPT: inconclusive; DT40 TDP1 CPT: inconclusive; ASM inhibitor: 2%; IL-1B inflam inh: -17; TGFb SMAD3 inh: 32%

Results for Cc1cccc(C)c1NC(=S)N/N=C/c1c(Cl)cccc1Cl ?
HepG2 viability: -25%; DT40 TDP1 no CPT: 21µM*; DT40 TDP1 CPT: inconclusive; ASM inhibitor: 7%; IL-1B inflam inh: 4; TGFb SMAD3 inh: 3%
